Test results reported in PMC4336329 (PLoS ONE, 2015).
The whole screen tested about 310,000 compounds, of which about 14,000 (4.5%) showed an effect of 50% or more. Effects have a minus sign here. The list comes from a sample in which strong results are over-represented; it also holds similar structures and randomly drawn compounds.

biological target: human ether-à-go-go-related gene (hERG) potassium channel (human, UniProt Q12809); assay: primary screen, population patch clamp on CHO cells stably expressing hERG; higher = less effect of the substance
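Further: peak tail current of the secondary pulse compared with the same well before compound.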

Sequence of human ether-à-go-go-related gene (hERG) potassium channel (Q12809 whole entry, looked up): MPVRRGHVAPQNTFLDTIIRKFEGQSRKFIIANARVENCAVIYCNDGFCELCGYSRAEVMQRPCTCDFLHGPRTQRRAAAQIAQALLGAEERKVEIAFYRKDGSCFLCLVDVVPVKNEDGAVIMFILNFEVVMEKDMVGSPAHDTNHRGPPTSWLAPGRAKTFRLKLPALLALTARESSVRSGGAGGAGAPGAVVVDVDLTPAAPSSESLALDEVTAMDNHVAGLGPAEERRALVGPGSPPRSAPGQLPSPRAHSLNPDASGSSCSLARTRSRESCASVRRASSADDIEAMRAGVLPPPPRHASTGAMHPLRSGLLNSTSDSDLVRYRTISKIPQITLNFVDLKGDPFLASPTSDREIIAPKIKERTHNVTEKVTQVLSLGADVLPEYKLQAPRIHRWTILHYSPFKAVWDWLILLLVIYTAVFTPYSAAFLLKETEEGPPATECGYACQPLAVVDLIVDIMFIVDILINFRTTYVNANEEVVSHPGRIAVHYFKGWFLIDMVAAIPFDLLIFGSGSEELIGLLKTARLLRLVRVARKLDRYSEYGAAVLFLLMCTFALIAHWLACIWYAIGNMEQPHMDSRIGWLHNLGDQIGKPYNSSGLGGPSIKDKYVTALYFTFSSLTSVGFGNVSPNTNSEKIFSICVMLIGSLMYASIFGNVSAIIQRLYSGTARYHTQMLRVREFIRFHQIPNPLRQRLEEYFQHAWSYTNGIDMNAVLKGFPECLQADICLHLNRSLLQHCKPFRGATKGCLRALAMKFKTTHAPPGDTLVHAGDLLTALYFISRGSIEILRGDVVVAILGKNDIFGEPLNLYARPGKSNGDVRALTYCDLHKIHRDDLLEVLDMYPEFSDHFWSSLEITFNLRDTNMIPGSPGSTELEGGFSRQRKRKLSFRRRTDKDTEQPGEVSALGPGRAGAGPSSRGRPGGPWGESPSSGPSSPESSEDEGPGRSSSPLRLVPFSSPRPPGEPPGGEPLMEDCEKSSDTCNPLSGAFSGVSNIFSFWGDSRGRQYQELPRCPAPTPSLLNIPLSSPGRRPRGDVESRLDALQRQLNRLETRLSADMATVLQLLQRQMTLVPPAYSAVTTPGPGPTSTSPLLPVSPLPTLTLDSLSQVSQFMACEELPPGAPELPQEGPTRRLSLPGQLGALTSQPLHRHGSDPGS

Structure (SMILES) | hERG current change (%, negative = inhibition) at 10uM
COc1ccccc1C(=O)Nc1ccnn1C1CCN(Cc2ccc3nonc3c2)CC1 | -72.1%
CN(C(=O)c1ccc(Cl)c([N+](=O)[O-])c1)C1(C)CCS(=O)(=O)C1 (stereo not shown) | -10.9%
C#Cc1ccc(CN2CCC(Oc3ccc(C(=O)NCc4ccccn4)cc3)CC2)cc1 | -25%
O=C(Nc1ccc(F)cc1F)C1CCN(S(=O)(=O)c2cccnc2)CC1 | -1.85%
Cn1c(N)c(C(=O)COC(=O)/C=C/c2ccc(Cl)cc2)c(=O)n(C)c1=O | -43.3%
COc1ccc(O)c(CN2CCCC(N3CCN(c4ccc(F)cc4)CC3)C2)c1 (stereo not shown) | -59.7%
Cc1cc(NC(=O)c2ccc(F)cc2)n(-c2ccccc2)n1 | -80.2%
Cc1c(N=C/C=C2/N(C)c3ccccc3C2(C)C)c(=O)n(-c2ccccc2)n1C | -38.1%
CC(C)CNC(=O)c1cccc(NC(=O)COc2ccc([N+](=O)[O-])cc2)c1 | -57.4%
N#Cc1ccc(OCC(=O)OCC(=O)Nc2ccc(N3CCOCC3)cc2)cc1 | -15.3%
CN(C)CCCOc1cccc(Cl)c1.O=C(O)C(=O)O | -19.5%
CCOC(=O)c1c(NC(=S)N2CCCCC2)sc2c1CCN(C(=O)OCC)C2 | -1.16%
Fc1cccc(NC(=S)NCCCN2CCOCC2)c1 | -0.1%
Cc1cccc(N(C)c2ncnc3onc(-c4ccc(F)cc4)c23)c1C | -8.28%
COc1ccccc1C(=O)NCCC(=O)NCc1ccccn1 | -2.66%
CCOC(=O)c1cccc(-[n+]2c(-c3ccccc3)cc(-c3ccccc3)cc2-c2ccccc2)c1.[O-][Cl+3]([O-])([O-])[O-] | -73.5%
COc1ccc(/C=C2\CCc3ccccc3C2=O)cc1CN1CCOCC1 | -33.6%
CC(C)=C1C2CCC1C1C(=O)N(NC(=O)c3ccco3)C(=O)C21 (stereo not shown) | -4.72%
COc1cccc2cc(C(=O)NCCN3CCOCC3)c(=O)oc12 | 12.9%
O=C(COc1ccc2c3c(c(=O)oc2c1)CCC3)NCC(O)c1ccccc1 (stereo not shown) | 11.5%
CCCCC(C(=O)O)C(C)CC(=O)Nc1nncs1 (stereo not shown) | 13.1%
CCN(CC(=O)NCc1cccs1)C(=O)c1ccc(S(=O)(=O)N(C)C)cc1 | 48.6%
Cc1ccc(NC(=O)c2sc(Cl)nc2-c2ccccc2)cc1 | 18.2%
COc1ccccc1NC(=O)c1sc2nc(-c3ccco3)ccc2c1N | 1.24%
Cn1cccc1CC(=O)NNC(=O)Nc1ccccc1F | 7.76%
